According to PubChem BioAssay (NCATS):
Inconclusive results are not listed. Activity calls are given as the source filed them. Unless noted, the call rests on the fitted dose curve; in most records, active means well fitted curve in the direction sought with a large enough effect; inconclusive means small, poorly fitted or top-dose-only effect, or another doubt; inactive means no such curve, though single readings can be large; an effect the other way counts as inactive or inconclusive.

Columns and labels:
[1] = target: Estrogen receptor (Homo sapiens) (UniProt P03372); test: qHTS assay for small molecule antagonists of estrogen receptor alpha signaling (AID 588513; active means well fitted curve in the direction sought with a large enough effect in the signal ratio, with a control signal flat, not every such curve was filed as active; the % refers to the signal ratio; further: on the % scale 0 is the no-effect control and ±100 the full control effect)
Method in brief: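 Beta-lactamase reporter, antagonist mode, HEK 293 GripTite cells; 0.5nM E2 stimulus, 18 h, 37 C; CCF4 dye 2 h RT; fluorescence. IC50 and efficacy from Hill fits, normalized to E2 and DMSO.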

[2] = target: Estrogen receptor (Homo sapiens) (UniProt P03372); test: qHTS assay for small molecule agonists of estrogen receptor alpha signaling (AID 588514; calls by dose curve;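 further: 0% = vehicle only and 100% = reference agonist; nearly all actives have a fitted effect of over 70% in size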)
Method in brief: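 Read-out: CCF4 fluorescence from a beta-lactamase reporter in ER-alpha-UAS-bla HEK 293 cells after 18 hrs of compound exposure at 37 C. Normalized to 20 nM 17-beta-estradiol (100%) and DMSO (0%).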

[3] = target: Vitamin D3 receptor (Homo sapiens) (UniProt P11473); test: qHTS assay for small molecule agonists of vitamin D receptor signaling (AID 588543; calls by dose curve;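 further: 0% = DMSO basal and 100% = reference agonist control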)
Method in brief: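 β-lactamase reporter, VDR-UAS-bla HEK293T, agonist mode. Cells plated 5 h at 37 °C, compound titration 16 h at 37 °C, CCF4 dye 2 h RT, ratio 460/530 nm. Hill fit → EC50, efficacy vs 50 nM 1α,25-(OH)2D3.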

[4] = qHTS assay for small molecule agonists of retinoid X receptor alpha signaling (AID 588544; calls by dose curve;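 on activation: 0% = DMSO basal wells and 100% = reference agonist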); conditions: HEK293T RXRa-UAS-bla, beta-lactamase reporter, 18 h; 530 nm emission
[5] = target: Retinoic acid receptor RXR-alpha (Homo sapiens) (UniProt P19793); test: as above
[6] = qHTS assay for small molecule antagonists of retinoid X receptor alpha signaling (AID 588546; active means well fitted inhibition curve with a large enough effect in the signal ratio, with a control signal flat, not every such curve was filed as active; the % refers to the signal ratio;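 further: cells stimulated with 9-cis-retinoic acid as agonist; on the % scale 0 is the no-effect control and ±100 the full control effect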); conditions: HEK293T RXRa-UAS-bla, beta-lactamase ratio, antagonist mode; measured here: W530 green channel, cytotoxicity proxy
Method in brief: (§1)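 Beta-lactamase reporter inhibition, read as CCF4 fluorescence ratio (ex 405, em 460/530 nm) after 2 h at RT. HEK293T UAS-bla cells, 2500/well, were stimulated with 9-cis-RA at 500 or 100 nM final alongside test compound for 18 h at 37 C.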

[7] = target: Retinoic acid receptor RXR-alpha (Homo sapiens) (UniProt P19793); test: as above; conditions: HEK293T RXRa-UAS-bla, beta-lactamase ratio, antagonist mode
Method in brief: as §1

[8] = qHTS assay for small molecule activators of the p53 signaling pathway (AID 651743; active means well fitted activation curve with a large enough effect in the signal ratio, not every such curve was filed as active; the % refers to the signal ratio; further: series mostly up to about 92 µM; % of control where 0% means no effect); conditions: HCT-116 p53RE-bla, beta-lactamase FRET ratio, 16 h; activation: stronger effect = higher value
Method in brief: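 Reporter: beta-lactamase driven by p53 response elements, stably integrated in HCT-116 cells. Cells seeded at 4,000/well, 5 h preincubation, compound (DMSO) 16 h at 37 C; B/G FRET substrate 2 h RT; fluorescence intensity read.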

[9] = qHTS assay for small molecule activators of the nuclear factor-kappa B (NF-kB) signaling pathway (AID 651749; active means well fitted activation curve with a large enough effect in the signal ratio; the % refers to the signal ratio; further: series mostly up to about 77 µM; % of control where 0% means no effect); conditions: NF-kB-bla ME-180 cells, beta-lactamase FRET ratio, 16 h; activation: stronger effect = higher value
Method in brief: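 NF-kB-bla ME-180 cells, 2,000/well; 23 nL compound or DMSO pinned; 16 hr, 37C/5% CO2; beta-lactamase FRET read-out.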

[10] = qHTS assay for environmental chemicals that activate the Aryl hydrocarbon Receptor (AhR) signaling pathway (AID 651777); conditions: 1A2-DRE human hepatoma cells, luciferase, 24 h; activation: stronger effect = higher value; further: % of control where 0% means no effect; nearly all actives have a fitted effect of over 15% in size
Method in brief: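 Following a 24 hr incubation with test chemicals at 37 C and 5% CO2, 1A2-DRE human hepatoma cells received One-Glo reagent; after 30 min at room temperature, luciferase output reflected CYP1A2 induction via AhR.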

[11] = target: Peroxisome proliferator-activated receptor alpha (Homo sapiens) (UniProt Q07869); test: qHTS assay for small molecule agonists of the peroxisome proliferator-activated receptor alpha (PPARalpha) signaling pathway (AID 651778); conditions: PathHunter PPARalpha complementation, chemiluminescence, 6 h; max response: stronger effect = higher value; further: % of control where 0% means no effect
Method in brief: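 Enzyme-fragment complementation assay in which ligand-bound PPARalpha translocates and forms an active enzyme that generates chemiluminescence. Cells were plated overnight, exposed to compound for 6 hr at 37 C, and then given detection reagent for 60 min at room temperature.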

[12] = qHTS assay for small molecule agonists of the antioxidant response element (ARE) signaling pathway measured by Nrf2-dependant transcriptional activity - cell viability counter screen (AID 720653; active means well fitted curve in the direction sought with a large enough effect in the repeat runs; an effect the other way counts as inactive or inconclusive; further: on the % scale 0 is the no-effect control and ±100 the full control effect); conditions: ARE-bla HepG2 viability, CellTiter-Glo ATP luminescence, 16 h; max response: stronger effect = lower value
Method in brief: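 ARE-bla HepG2 cells treated with compounds for 16 h at 37C; this counter screen measures viability as intracellular ATP by CellTiter-Glo luminescence after 30 min at room temperature.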

[13] = qHTS assay for cell viability of HEK293 cells (AID 743288); conditions: ATP luminescence (CellTiter-Glo), 18 h; max response: stronger effect = lower value; further: on the % scale 0 is the no-effect control and ±100 the full control effect; nearly all actives have a fitted effect of over 50% in size
Method in brief: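 ATP luminescence (CellTiter-Glo) reports metabolically competent cell number after parental HEK293 cells, 2,000/well, were treated with DMSO-dissolved compounds for 18 h at 37 C; reagent incubation 30 min, room temperature.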

[14] = qHTS assay for cell viability of the p53RE-bla HCT-116 cell line (AID 743292); further: on the % scale 0 is the no-effect control and ±100 the full control effect; nearly all actives have a fitted effect of over 55% in size
Method in brief: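 After plating at 4,000 cells per well and a 5 h rest at 37 C, HCT-116 cells carrying p53RE-bla received test chemicals in DMSO. Sixteen hours later at 37 C, CellTiter-Glo was added and luminescence recorded following 30 min at room temperature.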

[15] = target: Nuclear receptor subfamily 1 group I member 2 (Rattus norvegicus) (UniProt Q9R1A7); test: qHTS assay for small molecule activators of the rat pregnane X receptor (rPXR) signaling pathway (AID 651751; call rule not given here; further: 0% is about no effect); conditions: rPXR reporter cells, luciferase (One-Glo), 24 h
[16] = qHTS assay for small molecule activators of the human pregnane X receptor (PXR) signaling pathway (AID 720659; call rule not given here; further: 0% is about no effect)
[17] = qHTS assay for small molecule antagonists of peroxisome proliferator-activated receptor delta signaling (AID 588535; active means well fitted inhibition curve with a large enough effect in the signal ratio, with a control signal flat, not every such curve was filed as active; the % refers to the signal ratio;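 on max response: cells co-treated with a PPAR-delta agonist as stimulator during compound exposure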); conditions: HEK293T PPARd-UAS-bla, beta-lactamase FRET ratio, 18 h; 460 nm channel
Method in brief: (§2)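 Beta-lactamase reporter read-out (405 nm excitation, 460/530 nm emission) after CCF4 loading for 2 hrs at RT. HEK293T PPAR-delta-UAS-bla cells, 2% charcoal/dextran FBS, compounds for 18 hrs at 37 C. Hill fit gave IC50 and efficacy.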

[18] = target: Peroxisome proliferator-activated receptor delta (Homo sapiens) (UniProt Q03181); test: as above
Method in brief: as §2

Sequence of Nuclear receptor subfamily 1 group I member 2 (Rattus norvegicus) (Q9R1A7 whole entry, looked up): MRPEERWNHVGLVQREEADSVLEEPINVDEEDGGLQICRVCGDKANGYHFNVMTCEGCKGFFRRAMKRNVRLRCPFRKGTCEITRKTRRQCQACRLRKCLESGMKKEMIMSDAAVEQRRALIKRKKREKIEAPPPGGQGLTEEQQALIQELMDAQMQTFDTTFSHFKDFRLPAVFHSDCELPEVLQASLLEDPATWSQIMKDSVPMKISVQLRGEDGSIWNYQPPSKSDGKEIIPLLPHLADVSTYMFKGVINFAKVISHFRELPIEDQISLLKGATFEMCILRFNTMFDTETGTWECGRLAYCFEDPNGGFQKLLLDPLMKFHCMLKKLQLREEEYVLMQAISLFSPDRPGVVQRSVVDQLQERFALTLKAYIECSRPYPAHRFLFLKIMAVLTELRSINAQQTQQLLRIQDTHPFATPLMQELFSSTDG
Sequence of Peroxisome proliferator-activated receptor delta (Homo sapiens) (Q03181 whole entry, looked up): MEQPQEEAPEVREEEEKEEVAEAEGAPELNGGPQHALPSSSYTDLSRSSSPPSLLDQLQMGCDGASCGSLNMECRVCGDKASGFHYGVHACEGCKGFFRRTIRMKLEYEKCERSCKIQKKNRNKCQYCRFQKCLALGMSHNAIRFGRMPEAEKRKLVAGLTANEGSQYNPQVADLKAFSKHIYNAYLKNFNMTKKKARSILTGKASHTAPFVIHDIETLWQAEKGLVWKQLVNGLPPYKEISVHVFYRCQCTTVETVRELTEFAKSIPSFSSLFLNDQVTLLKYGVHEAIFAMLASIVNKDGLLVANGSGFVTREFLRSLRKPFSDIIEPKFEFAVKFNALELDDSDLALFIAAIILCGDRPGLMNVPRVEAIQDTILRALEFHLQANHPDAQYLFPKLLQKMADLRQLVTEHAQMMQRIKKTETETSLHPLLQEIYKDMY
Sequence of Estrogen receptor (Homo sapiens) (P03372 whole entry, looked up): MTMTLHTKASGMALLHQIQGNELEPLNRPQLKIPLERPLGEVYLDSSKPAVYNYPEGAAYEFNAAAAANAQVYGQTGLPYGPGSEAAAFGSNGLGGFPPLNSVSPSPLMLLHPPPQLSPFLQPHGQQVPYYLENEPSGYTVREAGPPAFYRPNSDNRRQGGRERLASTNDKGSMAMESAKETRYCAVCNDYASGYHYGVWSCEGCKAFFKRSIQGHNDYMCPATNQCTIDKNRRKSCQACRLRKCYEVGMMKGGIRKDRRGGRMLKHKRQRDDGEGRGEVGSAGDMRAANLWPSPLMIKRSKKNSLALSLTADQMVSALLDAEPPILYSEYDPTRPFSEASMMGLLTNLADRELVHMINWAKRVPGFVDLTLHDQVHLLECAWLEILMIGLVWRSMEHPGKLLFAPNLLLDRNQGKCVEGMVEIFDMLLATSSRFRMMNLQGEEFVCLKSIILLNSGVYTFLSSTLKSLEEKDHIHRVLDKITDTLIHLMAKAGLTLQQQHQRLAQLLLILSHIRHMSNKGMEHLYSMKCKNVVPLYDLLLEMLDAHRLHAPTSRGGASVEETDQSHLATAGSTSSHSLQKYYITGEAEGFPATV
Sequence of Vitamin D3 receptor (Homo sapiens) (P11473 whole entry, looked up): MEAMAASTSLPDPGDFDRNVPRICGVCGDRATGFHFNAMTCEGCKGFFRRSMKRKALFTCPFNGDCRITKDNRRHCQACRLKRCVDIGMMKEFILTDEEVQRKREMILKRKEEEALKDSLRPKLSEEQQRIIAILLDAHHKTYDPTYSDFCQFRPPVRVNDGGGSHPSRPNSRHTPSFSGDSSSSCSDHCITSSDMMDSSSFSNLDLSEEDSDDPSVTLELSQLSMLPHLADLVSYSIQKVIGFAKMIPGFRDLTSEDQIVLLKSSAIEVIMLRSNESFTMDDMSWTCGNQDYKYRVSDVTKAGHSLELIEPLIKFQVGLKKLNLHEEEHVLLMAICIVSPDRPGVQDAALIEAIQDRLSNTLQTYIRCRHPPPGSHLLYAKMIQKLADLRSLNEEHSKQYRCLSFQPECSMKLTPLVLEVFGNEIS
Sequence of Retinoic acid receptor RXR-alpha (Homo sapiens) (P19793 whole entry, looked up): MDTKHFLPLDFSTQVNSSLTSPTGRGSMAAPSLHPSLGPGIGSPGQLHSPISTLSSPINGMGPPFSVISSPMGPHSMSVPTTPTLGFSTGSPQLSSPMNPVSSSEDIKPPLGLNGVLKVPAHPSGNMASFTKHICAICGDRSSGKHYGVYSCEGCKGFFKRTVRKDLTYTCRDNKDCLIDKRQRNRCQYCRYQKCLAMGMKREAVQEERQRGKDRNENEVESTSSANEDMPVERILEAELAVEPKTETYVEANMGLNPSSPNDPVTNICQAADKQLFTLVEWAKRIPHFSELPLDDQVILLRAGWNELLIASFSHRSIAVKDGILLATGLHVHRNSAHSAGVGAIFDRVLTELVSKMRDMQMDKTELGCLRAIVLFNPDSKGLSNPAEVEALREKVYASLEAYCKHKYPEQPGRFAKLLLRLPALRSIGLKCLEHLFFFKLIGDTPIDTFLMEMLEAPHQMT
Sequence of Peroxisome proliferator-activated receptor alpha (Homo sapiens) (Q07869 whole entry, looked up, the tested form may be a part): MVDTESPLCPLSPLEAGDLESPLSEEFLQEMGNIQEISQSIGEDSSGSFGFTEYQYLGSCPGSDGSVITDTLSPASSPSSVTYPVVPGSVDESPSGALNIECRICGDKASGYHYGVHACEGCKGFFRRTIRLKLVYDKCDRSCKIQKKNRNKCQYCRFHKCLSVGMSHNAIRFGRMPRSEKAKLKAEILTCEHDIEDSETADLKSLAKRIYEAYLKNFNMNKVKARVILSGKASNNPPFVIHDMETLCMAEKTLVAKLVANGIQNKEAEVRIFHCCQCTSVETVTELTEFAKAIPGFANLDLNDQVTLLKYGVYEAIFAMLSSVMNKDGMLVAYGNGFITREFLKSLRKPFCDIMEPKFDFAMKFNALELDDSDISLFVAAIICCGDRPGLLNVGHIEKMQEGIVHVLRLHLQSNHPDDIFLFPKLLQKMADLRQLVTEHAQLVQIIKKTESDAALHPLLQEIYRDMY

Cn1c(=O)[nH]c(=O)n(C2CCCCC2)c1=O
-3.38%: max response [4]
inactive: Potency [1] | Potency [2] | outcome [3] | Potency [5] | max response [7] 5.47% | activation [8] -1.53% | activation [9] -1.18% | activation [10] -1.1% | max response [11] -0.628% | max response [12] -9.94% | max response [13] -7.06% | Potency [14] | max response [15] 1.25% | outcome [16]
-9.26%: max response [6]

CC(C)O.CC(C)O.CC(C)O.CC(C)O.[Ti]
-4.69%: max response [6]
inactive: Potency [1] | Potency [2] | Potency [18] | outcome [3] | Potency [5] | max response [7] 1.54% | activation [9] -1.08% | activation [10] 0.139% | max response [11] -0.904% | max response [12] -1.55% | max response [13] -10.9% | Potency [14] | max response [15] -0.917% | outcome [16]
-8.01%: max response [17]
-22.2%: max response [4]

CC(=O)/C=C/C1C(C)=CCCC1(C)C (stereo unspecified)
0.774%: max response [4]
1.01%: max response [6]
inactive: Potency [1] | Potency [2] | Potency [18] | outcome [3] | Potency [5] | max response [7] -10.8% | activation [8] -1.49% | activation [10] 0.579% | max response [11] -0.682% | max response [13] -13.5% | Potency [14] | max response [15] 8.79%
-18.3%: max response [17]

O=C1CCCC/C=C/CCCCCCCCCO1
-14.2%: max response [4]
inactive: Potency [1] | Potency [2] | Potency [18] | Potency [5] | max response [7] 5.91% | activation [8] 0.177% | activation [9] -0.561% | activation [10] -0.496% | max response [11] 11.1% | max response [12] 0.0367% | max response [13] 4.39% | Potency [14] | max response [15] -0.578% | outcome [16]
-0.124%: max response [17]
-16.9%: max response [6]

CCSC(=O)N(CC(C)C)CC(C)C
-16.2%: max response [17]
-7.79%: max response [6]
inactive: Potency [1] | Potency [2] | Potency [18] | outcome [3] | Potency [5] | max response [7] -2.54% | activation [8] -3.92% | activation [9] -0.513% | activation [10] 0.255% | max response [11] -0.436% | max response [12] -3.63% | max response [13] -1.7% | Potency [14] | max response [15] 2.63% | outcome [16]
-8.61%: max response [4]

CC(C)(C)C(O)/C(=C\c1ccc(Cl)cc1)n1cncn1 (stereo unspecified)
-0.493%: max response [6]
inactive: Potency [1] | Potency [2] | Potency [18] | outcome [3] | Potency [5] | max response [7] -24.9% | activation [8] -2.96% | activation [9] -1.6% | activation [10] 3.57% | max response [11] 6.34% | max response [12] -4.78% | max response [13] -13.5% | Potency [14]
-55.9%: max response [17]
16.3%: max response [4]

CCCCCCCCCCCCCCC(=O)OC
2.13%: max response [4]
-9.41%: max response [6]
-7.18%: max response [17]
inactive: Potency [1] | Potency [2] | Potency [18] | outcome [3] | Potency [5] | max response [7] 8.47% | activation [9] 0.418% | activation [10] -1.03% | max response [11] -0.882% | max response [12] -2.69% | max response [13] -7.2% | Potency [14] | max response [15] -2.84% | outcome [16]

C=Cc1ccccc1Br
-4.64%: max response [4]
-10.1%: max response [17]
1.9%: max response [6]
inactive: Potency [1] | Potency [2] | Potency [18] | outcome [3] | Potency [5] | max response [7] -9.99% | activation [8] -6.55% | activation [9] -1.27% | activation [10] 1.62% | max response [11] 0.716% | max response [12] -11.1% | max response [13] -11.7% | Potency [14] | max response [15] -0.877% | outcome [16]

CCCCCCCCCCCCCc1ccccc1
inactive: Potency [1] | Potency [2] | Potency [18] | outcome [3] | Potency [5] | max response [7] -2.52% | activation [8] 1.08% | activation [9] -0.242% | activation [10] 2.83% | max response [11] -0.643% | max response [12] -7.31% | max response [13] 4.66% | Potency [14] | max response [15] 0.527% | outcome [16]
-13.4%: max response [6]
21.6%: max response [17]
-8.78%: max response [4]

CCC(=O)OCCc1ccccc1
-6.4%: max response [6]
-7.14%: max response [4]
20.5%: max response [17]
inactive: Potency [1] | Potency [2] | Potency [18] | Potency [5] | max response [7] 3.85% | activation [8] -3.48% | activation [9] 1.34% | activation [10] 2.12% | max response [11] -0.0633% | max response [12] 0.747% | max response [13] -5.25% | Potency [14] | max response [15] -2.51% | outcome [16]

NCCCCCCCCCCCC(=O)O
inactive: Potency [1] | Potency [2] | Potency [18] | outcome [3] | Potency [5] | max response [7] 2.61% | activation [9] -0.832% | activation [10] -1.28% | max response [11] -1.44% | max response [12] 4.58% | max response [13] 6.09% | max response [15] -0.534% | outcome [16]
20.5%: max response [17]
-12%: max response [6]
-5.4%: max response [4]

CNc1nc(=O)n(C2CCC(O)CC2)c(=O)n1C (stereo unspecified)
29.9%: max response [17]
inactive: Potency [1] | Potency [2] | Potency [18] | Potency [5] | max response [7] 4.66% | activation [8] 1.92% | activation [9] -0.329% | activation [10] -1.26% | max response [11] -1.33% | max response [13] -1.62% | Potency [14] | max response [15] -0.414% | outcome [16]
-9.65%: max response [6]
-9.94%: max response [4]
